Mtb BioA inh = blocks M. tuberculosis BioA enzyme activity; purified M. tuberculosis BioA enzyme, plate reader; inhibition, % at 9.99 µM; hit rate 0.096% among 360,000; in the data active = inhibition above about 40%
CCHF vOTU inh = blocks the CCHF virus ovarian tumor domain protease | inhibition, % at 11.5 µM | CCHFV vOTU protease, Pep-AMC fluorescence | hit rate 0.55% among 370,000; in the data active = inhibition above about 30%; also: 0% = vehicle wells with enzyme and 100% = no enzyme wells
Mtb bLac sens = beta-lactam sensitization of Mtb H37Rv; M. tuberculosis H37Rv growth with meropenem, percent inhibition; inhibition, % at 25 µM; hit rate 0.27% among 330,000; AID 434955;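 also: growth measured after seven days incubation then overnight dye step; 0% = bacteria only wells and 100% = bacteria with antibiotic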
BJeLR viability = kills HRASV12-expressing BJeLR cells | BJeLR (HRASV12) viability, CellTiter-Glo ATP luminescence, 48 h | inhibition, % (test concentration not listed) | hit rate 0.17% among 300,000 | AID 1554; in the data active = inhibition above about 50%
Y pestis TopoI = blocks Yersinia pestis topoisomerase I activity; AID 504884; hit rate 0.064% among 360,000; activity, % at 10 µM; Y. pestis Topo-I cleavage product accumulation, plate reader; in the data active = activity above about 50%, passing the limit was not always enough
RecA intein inh = blocks M. tuberculosis RecA intein splicing. P9WHJ3. cell-free RecA intein splicing, fluorescence. inhibition, % (test concentration not listed). hit rate 0.75% among 290,000; in the data active = inhibition above about 30%;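 also: 0% = vehicle wells and 100% = reference inhibitor control wells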
Target sequence (P9WHJ3 whole entry, looked up): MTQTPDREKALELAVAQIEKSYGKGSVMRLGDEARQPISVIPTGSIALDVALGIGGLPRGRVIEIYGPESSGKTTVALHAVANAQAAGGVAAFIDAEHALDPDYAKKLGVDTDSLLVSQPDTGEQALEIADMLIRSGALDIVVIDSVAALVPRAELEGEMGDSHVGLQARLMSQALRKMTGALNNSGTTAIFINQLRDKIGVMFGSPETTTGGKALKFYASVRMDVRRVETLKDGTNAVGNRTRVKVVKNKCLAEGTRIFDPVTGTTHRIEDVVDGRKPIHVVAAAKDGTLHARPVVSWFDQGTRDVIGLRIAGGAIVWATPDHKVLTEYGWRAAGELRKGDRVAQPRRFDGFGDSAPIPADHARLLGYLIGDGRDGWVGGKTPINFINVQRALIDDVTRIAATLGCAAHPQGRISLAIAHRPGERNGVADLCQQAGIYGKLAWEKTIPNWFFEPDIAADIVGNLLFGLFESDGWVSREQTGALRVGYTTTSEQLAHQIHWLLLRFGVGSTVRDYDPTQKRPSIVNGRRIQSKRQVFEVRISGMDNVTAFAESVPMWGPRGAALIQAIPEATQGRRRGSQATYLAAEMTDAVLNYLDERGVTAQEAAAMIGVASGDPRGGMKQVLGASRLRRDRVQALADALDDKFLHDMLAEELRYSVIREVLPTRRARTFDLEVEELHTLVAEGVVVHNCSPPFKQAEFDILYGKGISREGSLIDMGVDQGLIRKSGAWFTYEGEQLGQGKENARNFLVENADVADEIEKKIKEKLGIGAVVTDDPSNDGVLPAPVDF
GFP chromo cs = counter-screen GFP chromophore formation inhibition | shares compounds with RecA intein inh | cell-free GFP chromophore formation, fluorescence | EC50, µM | hit rate 83% among 2,100
Numbers without * were called inactive. A selection: hits, their analogues and other compounds. The true share with any hit is near 1.1%. Unless noted, no rule for the calls is given here.

What do the screens show for `CCC(=O)OCCNc1cc(Sc2nc3ccccc3s2)c2nonc2c1[N+](=O)[O-]`?
Mtb BioA inh: -0.1; CCHF vOTU inh: 22.0; Mtb bLac sens: 96.6; BJeLR viability: -17.3; Y pestis TopoI: -1.1; RecA intein inh: 50.0*; GFP chromo cs: 4.24*

How did CCSC1(SCC)N=C(N)C2(C#N)C(c3ccc(F)cc3)C12C#N (stereo unspecified) do in these assays?
Mtb BioA inh: 1.7; CCHF vOTU inh: 3.7; Mtb bLac sens: 30.6; BJeLR viability: 16.0; Y pestis TopoI: -11.2; RecA intein inh: 49.7*; GFP chromo cs: 38.3*

How did Cc1ccccc1S(=O)(=O)N1CCCCN2[C@@H](CO)[C@H](c3ccc(-c4ccccc4)cc3)[C@@H]2C1 do in these assays?
Mtb BioA inh: -3.8

How did CCCOc1ccc(C(=O)N/N=C/c2c[nH]c3ccc(Br)cc23)cc1 do in these assays?
Mtb BioA inh: -0.7; CCHF vOTU inh: 16.2; Mtb bLac sens: 1.1; BJeLR viability: 1.7; Y pestis TopoI: -7.4; RecA intein inh: 0.6

How did CO[C@@H]1CN(C)C(=O)c2ccc(NS(=O)(=O)C3CCCCC3)cc2OC[C@@H](C)NC[C@@H]1C do in these assays?
Mtb BioA inh: -0.2

What do the screens show for `N=c1n(Cc2ccccc2)c2ccccc2n1CC(O)COc1ccc(Cl)cc1Cl` (stereo unspecified)?
CCHF vOTU inh: 24.6; Y pestis TopoI: -13.9; RecA intein inh: 31.9*; GFP chromo cs: >38

How did C[C@H](CO)N1C[C@H](C)[C@H](CN(C)S(C)(=O)=O)Oc2c(NC(=O)NC3CCCCC3)cccc2C1=O do in these assays?
Mtb BioA inh: -5.3

Results for Cc1nn(-c2ccccc2)c(Cl)c1CN(C(=O)CCl)c1ccc(Cl)cc1 ?
Mtb BioA inh: 0.2; CCHF vOTU inh: -1.7; Mtb bLac sens: 98.3; BJeLR viability: 133.1*; Y pestis TopoI: 38.9; RecA intein inh: 88.5*; GFP chromo cs: 2.17*

How did CCCc1nn(C)c2c1C(c1cccnc1)C(C#N)=C(N)O2 (stereo unspecified) do in these assays?
CCHF vOTU inh: 3.4; Mtb bLac sens: -9.3; BJeLR viability: 2.4; Y pestis TopoI: -4.3; RecA intein inh: 59.7*; GFP chromo cs: 24*

What do the screens show for `CC1CCN(S(=O)(=O)c2ccc3c(c2)C(=NO)c2cc(S(=O)(=O)N4CCC(C)CC4)ccc2-3)CC1`?
Mtb BioA inh: -0.6; CCHF vOTU inh: 6.3; Mtb bLac sens: 2.6; Y pestis TopoI: 0.8

Results for O=c1[nH]cc(NCCc2ccccc2)c(=O)[nH]1 ?
Mtb BioA inh: 1.6; CCHF vOTU inh: -15.6; Mtb bLac sens: -3.8; BJeLR viability: -3.3; Y pestis TopoI: 1.6; RecA intein inh: 51.9*; GFP chromo cs: 5.49*

Results for C/C(=N\NC(=O)c1ccncc1)c1cc2ccccc2oc1=O ?
CCHF vOTU inh: -12.1; Mtb bLac sens: 99.7; BJeLR viability: -16.8; Y pestis TopoI: -5.3; RecA intein inh: 93.3*; GFP chromo cs: 15*

What do the screens show for `CN1C(=O)c2cc(NC(=O)C3CCCCC3)ccc2OC[C@@H]2O[C@@H](CC(=O)NCc3ccccc3F)CC[C@@H]21`?
Mtb BioA inh: 0.9

How did COc1ccccc1-c1cc(C(F)(F)F)nc(N2CCCC2)n1 do in these assays?
Mtb BioA inh: 1.3; CCHF vOTU inh: 9.4; Mtb bLac sens: 1.7; BJeLR viability: -17.1; Y pestis TopoI: 25.7

Results for COC(=O)C1C(=O)C=C(Nc2ccc(F)cc2F)CC1c1ccc(OC)cc1 (stereo unspecified) ?
Mtb BioA inh: 19.3; CCHF vOTU inh: 5.4; Mtb bLac sens: -6.5; BJeLR viability: -9.5; Y pestis TopoI: 3.2; RecA intein inh: 1.2

How did CCOc1cc(C2C3=C(CCCC3=O)NC3=C2C(=O)CCC3)cc(Cl)c1O do in these assays?
Mtb BioA inh: 0.3; CCHF vOTU inh: 11.3; Mtb bLac sens: 2.1; BJeLR viability: 11.9; Y pestis TopoI: -7.1; RecA intein inh: -6.2

How did Cc1cc(-c2[nH]nc3c2C(c2ccc(Cl)cc2)C(C#N)=C(N)O3)c(C)s1 (stereo unspecified) do in these assays?
Mtb BioA inh: 0.7; CCHF vOTU inh: 5.2; Mtb bLac sens: 4.8; BJeLR viability: 0.9; Y pestis TopoI: 3.4; RecA intein inh: 77.5*; GFP chromo cs: 22.6*

What do the screens show for `O=C(c1ccc(N2CCN(CCO)CC2)nc1)N1CCOCC1`?
CCHF vOTU inh: -7.4; Mtb bLac sens: 2.2; BJeLR viability: -1.2; Y pestis TopoI: 0.5; RecA intein inh: 37.4*; GFP chromo cs: >38

What do the screens show for `O=S(=O)(Nc1c(O)ccc2ccccc12)c1ccccc1`?
Mtb BioA inh: -1.0; CCHF vOTU inh: -0.6; Mtb bLac sens: 10.4; BJeLR viability: 6.1; Y pestis TopoI: -12.2; RecA intein inh: 93.3*; GFP chromo cs: 2.2*

Results for COc1cc(/C=C2/C(=O)N(c3ccccc3)N=C2C)ccc1OS(=O)(=O)c1ccccc1 ?
Mtb bLac sens: 5.0; BJeLR viability: -6.4; RecA intein inh: 69.7*; GFP chromo cs: 1.85*

How did COC(=O)c1cc(NC(=O)Nc2ccccc2OC)cc(C(=O)OC)c1 do in these assays?
CCHF vOTU inh: -3.8; Mtb bLac sens: 8.6; BJeLR viability: -2.9; Y pestis TopoI: 0.9; RecA intein inh: 39.7*; GFP chromo cs: >38

How did Cc1ccc(F)c(S(=O)(=O)NC(=O)C2(C)CCN2C(=O)C2(c3ccc(Cl)cc3)CCC2)c1 (stereo unspecified) do in these assays?
Mtb BioA inh: -3.9; CCHF vOTU inh: 12.4; Y pestis TopoI: 2.3

What do the screens show for `CC(C)CC1C(C#N)=C(N)Oc2n[nH]c(-c3ccccc3)c21` (stereo unspecified)?
Mtb BioA inh: 6.7; CCHF vOTU inh: -1.7; Mtb bLac sens: 17.2; BJeLR viability: -9.4; Y pestis TopoI: -8.6; RecA intein inh: 82.5*; GFP chromo cs: 12.8*

What do the screens show for `CCCn1nc([N+](=O)[O-])c(C(C#N)c2nc3ccccc3s2)c(Cl)c1=O` (stereo unspecified)?
Mtb BioA inh: 8.4; CCHF vOTU inh: 18.3; Mtb bLac sens: 59.0; BJeLR viability: 20.0; Y pestis TopoI: -3.4; RecA intein inh: 81.4*; GFP chromo cs: 6.12*

How did O=[N+]([O-])/C(C(=C(Cl)Cl)N1CCN(Cc2ccccc2)CC1)=C1\NCCN1Cc1ccc(Cl)nc1 do in these assays?
CCHF vOTU inh: 15.1; Mtb bLac sens: -4.3; BJeLR viability: -3.1; Y pestis TopoI: 42.1; RecA intein inh: 12.6

How did CO[C@H]1CN(C)C(=O)c2ccc(NC(=O)NC(C)C)cc2OC[C@H](C)N(C(=O)NC(C)C)C[C@H]1C do in these assays?
Mtb BioA inh: -1.4

How did Cc1cccc(N=C/C(C(=O)C(F)(F)F)=C(\O)c2ccco2)c1 do in these assays?
Mtb BioA inh: 0.9; CCHF vOTU inh: 6.4; Mtb bLac sens: 1.3; BJeLR viability: -5.0; Y pestis TopoI: -1.7; RecA intein inh: -1.3

What do the screens show for `CC1=NNC(=O)/C1=C\c1cn(-c2ccccc2)nc1-c1ccccc1`?
CCHF vOTU inh: 26.0; Mtb bLac sens: 71.5; Y pestis TopoI: -4.9; RecA intein inh: 97.4*; GFP chromo cs: 1.77*

How did COc1ccc(C(=O)N2CCCC(Nc3ccc(F)cc3)C2)cc1F (stereo unspecified) do in these assays?
Mtb BioA inh: 6.9; CCHF vOTU inh: -1.6; Mtb bLac sens: inconclusive; BJeLR viability: 6.0; Y pestis TopoI: 2.5; RecA intein inh: 0.9

Compound activity deposited in PubChem BioAssay by several laboratories.
